# The panel holds about 83,000 compounds, 20% with a hit somewhere; the sample as a whole holds those more often.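 Cell lines were cultured in 96-well plates, exposed to a single compound concentration, and assessed for percent growth 48 hours later.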 A number with no mark means an inactive call. Active and inactive are the calls of the source. The calls were made as follows: active = growth percent below 10; inactive = the rest.
# Tests used:
# Test in all cases: NCI-60 one-dose screen, 48 h (100 = growth as untreated, 0 = no growth, -100 = all killed)
# Conditions in all cases: 10 µM unless noted
# HCT-15 colon = tested on: HCT-15 colon
# HT29 colon = tested on: HT29 colon
# SNB-75 CNS = tested on: SNB-75 CNS
# SNB-19 CNS = tested on: SNB-19 CNS
# U251 CNS = tested on: U251 CNS
# PC-3 prostate = tested on: PC-3 prostate
# SK-MEL-5 melanoma = tested on: SK-MEL-5 melanoma
# UACC-62 melanoma = tested on: UACC-62 melanoma
# LOX IMVI melanoma = tested on: LOX IMVI melanoma
# SK-MEL-28 melanoma = tested on: SK-MEL-28 melanoma
# SK-MEL-2 melanoma = tested on: SK-MEL-2 melanoma
# EKVX NSCLC = tested on: EKVX NSCLC
# SN12C renal = tested on: SN12C renal
# UO-31 renal = tested on: UO-31 renal
# TK-10 renal = tested on: TK-10 renal
# ACHN renal = tested on: ACHN renal
# CAKI-1 renal = tested on: CAKI-1 renal
# CCRF-CEM leukemia = tested on: CCRF-CEM leukemia
# MOLT-4 leukemia = tested on: MOLT-4 leukemia
# A498 renal = tested on: A498 renal
SMILES,growth (HCT-15 colon),growth (HT29 colon),growth (SNB-75 CNS),growth (SNB-19 CNS),growth (U251 CNS),growth (PC-3 prostate),growth (SK-MEL-5 melanoma),growth (UACC-62 melanoma),growth (LOX IMVI melanoma),growth (SK-MEL-28 melanoma),growth (SK-MEL-2 melanoma),growth (EKVX NSCLC),growth (SN12C renal),growth (UO-31 renal),growth (TK-10 renal),growth (ACHN renal),growth (CAKI-1 renal),growth (CCRF-CEM leukemia),growth (MOLT-4 leukemia),growth (A498 renal)
CCCCCCN(C)Cc1ccc(OCCOc2ccc(CN(C)CCCCCC)cc2)cc1,5.57% (active),1.29% (active),28.8%,27.9%,7.97% (active),23.9%,-99.7% (active),-11.5% (active),-95.3% (active),-68.7% (active),-40.8% (active),55.3%,40.1%,-5.75% (active),31.6%,35.1%,27.2%,13.3%,-4.95% (active),
COc1ccc(/C=N/C2=C(C#N)C(c3ccccc3[N+](=O)[O-])c3ccc4ccccc4c3O2)cc1 (stereo unspecified),75.3%,112%,61.3%,96.6%,101%,71.7%,81.9%,81.1%,90.3%,113%,92.8%,72.1%,91.6%,64.8%,182%,90.8%,68.3%,106%,89.5%,
COc1ccccc1C(C[N+](=O)[O-])c1c(-c2ccccc2)[nH]c2cc(C)ccc12 (stereo unspecified),44%,35.8%,42.7%,81%,83.9%,69.5%,74.9%,43.8%,70.1%,78.9%,62.8%,71.7%,77.9%,57.2%,118%,73.4%,38.1%,54.4%,53%,
O=C(Nc1nc(-c2ccc(Br)cc2)cs1)c1cc(-c2ccc(Br)cc2)nc2ccc(Cl)cc12,81.6%,72.6%,87.3%,86.7%,76.8%,72.8%,91.2%,77.8%,94.8%,95.9%,93.9%,77.8%,85.1%,64.2%,115%,85%,79.3%,77.8%,80.6%,
C[C@H]1[C@H](C)CC[C@]2(CO)CC[C@]3(C)C(=CC[C@@H]4[C@@]5(C)Cc6c([nH]c7ccccc67)C(C)(C)[C@@H]5CC[C@]43C)[C@H]12,100%,68.1%,87.6%,80.8%,72.4%,68.5%,97.5%,81.4%,79.1%,79.6%,85.2%,75.5%,55.6%,74.3%,86.3%,60.8%,73.2%,,67%,
CC(=O)[C@@H]1CC[C@]2(C(=O)n3ccnc3)CC[C@]3(C)[C@H](CC[C@@H]4[C@@]5(C)Cc6c([nH]c7ccccc67)C(C)(C)[C@@H]5CC[C@]43C)[C@@H]12,87.7%,81.2%,101%,88.4%,87.7%,63.7%,94.3%,94.1%,87.2%,96%,91.2%,75.2%,94.2%,63.6%,102%,83.5%,,99.5%,74.1%,99%
COc1ccc(-n2cc(-c3cc(OC)c(OC)c(OC)c3)n(C(C)=O)c2=O)cc1,94.9%,108%,69.5%,86.1%,88.2%,94%,6.54% (active),84.1%,94%,115%,93.2%,88%,93.4%,77.2%,105%,97.7%,53.7%,,103%,
COc1ccc(C2=C(c3ccccc3)c3ccc(OC(C)=O)cc3OC2(C)C)cc1,80.4%,105%,118%,111%,95.7%,72.4%,93.1%,83.5%,71.4%,100%,94.9%,82.3%,93%,90.6%,116%,76.3%,67.8%,50.3%,4.69% (active),
[O-][n+]1ccccc1CCN(O)CCc1cccc[n+]1[O-],99.3%,98.5%,85.4%,102%,105%,91.8%,95.3%,99%,97.9%,116%,92.9%,99.4%,105%,75.5%,104%,95.8%,94.7%,99.5%,98%,
CCCCCCNC(=O)Oc1ccc(/C(=C(/CC)Cc2ccccc2)c2ccc(OCCN(CC)CC)cc2)cc1,5.48% (active),-24.3% (active),78.8%,69.2%,43.2%,51.6%,51.2%,87.6%,80.1%,80.8%,99.8%,81%,73.5%,58%,93.1%,89.4%,91%,45.4%,35.2%,
Cc1n[nH]c(C)c1-c1c(C)n[nH]c1C,-13.6% (active),7.37% (active),35.2%,28.3%,1.27% (active),17.8%,0.89% (active),7.89% (active),-64.3% (active),11.9%,29.9%,18.2%,9.52% (active),-0.471% (active),13%,-47.7% (active),-36% (active),12.3%,0.721% (active),
OC(c1ccccc1)c1ccccn1 (stereo unspecified),105%,89.3%,86.5%,100%,96.1%,89.9%,101%,103%,103%,107%,104%,98.8%,99.6%,93.1%,99.3%,108%,,88.7%,96.8%,98.5%
COC(=O)C1=C(C(=O)ONCCN(C)C)C2C=CC1(C(Cc1ccccc1)Nc1ccc(F)cc1)O2 (stereo unspecified),48.1%,75.1%,106%,105%,100%,105%,105%,90.9%,96.3%,96.1%,97%,102%,87%,81%,65.4%,-18.8% (active),88%,2.02% (active),30.6%,
O=c1[nH]c(=O)[nH]c(=S)[nH]1,103%,99.1%,96.5%,101%,103%,102%,102%,96.1%,98.1%,102%,103%,97.8%,94.3%,89.2%,95.8%,94.3%,94.9%,101%,105%,
COc1cc(CCNc2nc3cc(N)cc(N)c3nc2-c2ccccc2)cc(OC)c1,69.7%,5.3% (active),39.9%,12.9%,-80.3% (active),4.03% (active),-91.7% (active),-22.3% (active),-79.7% (active),-12.2% (active),-3.81% (active),57.6%,-77.7% (active),39%,104%,52.3%,184%,,-66.5% (active),
CCc1c(Nc2ccc(C)cc2)[nH]c(N)nc1=S,99.7%,103%,93.5%,98.3%,97%,107%,101%,93.8%,105%,104%,103%,84.9%,98.4%,91.5%,111%,98%,89.8%,107%,110%,

# From PubChem BioAssay (NCI)
